Data taken from PubChem BioAssay.

Tests used:
[1] = system: Human papillomavirus type 1a protein E7 (residues 44-93); assay: HPV1a E7 fragment binders on microarrays, primary screen, biochemical, small-molecule microarray, residues 44-93, 635 nm fluorescence (AID 1108); details: small-molecule microarray binding, fluorescence 635 nm; higher = more signal;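 also: E7 fragment applied at 1 µg/mL in TBST for 1 h at 4 C; score combines spot fluorescence with its signal to noise ratio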
[2] = modulators of HCV replicon luciferase signal, primary screen, HCV replication inhibitor project, Huh7 cells, luciferase reporter (AID 1109); details: 48 h, higher = more signal;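 also: huh7 hepatoma cells harbouring a luciferase neomycin HCV replicon reporter; luciferase luminescence as measure of HCV replicon replication; test concentration not given here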
[3] = biological target: Left-right determination factor 2 (Homo sapiens) (UniProt O00292); assay: LEFTY2 binders on small-molecule microarrays, primary screen, biochemical, small-molecule microarray, 635 nm fluorescence scan (AID 1110); details: LEFTY2 binding, higher = more signal
[4] = biological target: Calmodulin-1 (Homo sapiens) (UniProt P0DP23); assay: CALM1 binders on microarrays, EGTA buffer, profiling panel, biochemical, small-molecule microarray, Cy5-labelled CALM1 (AID 1111); details: Cy5-CALM1 binding fluorescence, higher = more signal;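 also: labelled calmodulin applied in Tris saline Tween buffer holding calcium plus EGTA and DTT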
[5] = biological target: Calmodulin-1 (Homo sapiens) (UniProt P0DP23); assay: calcium-bound CALM1 binders on microarrays, profiling panel, artefact control for SMM control-protein annotation, biochemical, small-molecule microarray, Cy5-labelled CALM1, plus calcium (AID 1112); details: Cy5-CALM1 binding fluorescence, higher = more signal;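 also: score merges spot fluorescence with signal to noise from triplicate slides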
[6] = small-molecule microarray binders of probe aWnt5a, primary screen, biochemical, biotinylated probe, 635/667 nm fluorescence (AID 1113); details: higher = more signal;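 also: score merges 667 nm fluorescence intensity with signal-to-noise per printed feature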
[7] = small-molecule microarray binders of probe aShh, primary screen, biochemical, biotinylated probe, 635/667 nm fluorescence (AID 1114); details: higher = more signal;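 also: probe is biotin-labelled aShh protein from a stem cell growth factor screen; measures binding of labelled protein to compounds printed on the slide; score merges feature fluorescence at 667 nm with signal-to-noise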
[8] = small-molecule microarray binders of probe aNog, primary screen, biochemical, biotinylated probe, 635/667 nm fluorescence (AID 1115); details: higher = more signal;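 also: probe is biotinylated aNog protein used at 0.15 µg/mL for 1 h at 4 C; z-score combines 667 nm fluorescence of each spot with its signal to noise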
[9] = biological target: Torsin-1A-interacting protein 1 (Homo sapiens) (UniProt Q5JTV8); assay: LAP1 binders from COS7 cell lysate, primary screen, small-molecule microarray, 635/667 nm fluorescence (AID 1116); details: COS7-hLAP1 lysate binding, 635 nm fluorescence, higher = more signal
[10] = biological target: Alpha-bungarotoxin (Bungarus multicinctus) (UniProt P60615); assay: alpha-bungarotoxin binders on microarray, profiling panel, artefact control for SMM control protein annotation, biochemical, small-molecule microarray, Alexa647 label, 635/667 nm fluorescence (AID 1117); details: alpha-BTX-A647 binding fluorescence, higher = more signal
Chain of Alpha-bungarotoxin (Bungarus multicinctus) (P60615 whole entry, looked up): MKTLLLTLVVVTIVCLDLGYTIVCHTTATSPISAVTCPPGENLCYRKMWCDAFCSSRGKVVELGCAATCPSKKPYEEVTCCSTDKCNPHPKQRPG

Chain of Torsin-1A-interacting protein 1 (Homo sapiens) (Q5JTV8 whole entry, looked up): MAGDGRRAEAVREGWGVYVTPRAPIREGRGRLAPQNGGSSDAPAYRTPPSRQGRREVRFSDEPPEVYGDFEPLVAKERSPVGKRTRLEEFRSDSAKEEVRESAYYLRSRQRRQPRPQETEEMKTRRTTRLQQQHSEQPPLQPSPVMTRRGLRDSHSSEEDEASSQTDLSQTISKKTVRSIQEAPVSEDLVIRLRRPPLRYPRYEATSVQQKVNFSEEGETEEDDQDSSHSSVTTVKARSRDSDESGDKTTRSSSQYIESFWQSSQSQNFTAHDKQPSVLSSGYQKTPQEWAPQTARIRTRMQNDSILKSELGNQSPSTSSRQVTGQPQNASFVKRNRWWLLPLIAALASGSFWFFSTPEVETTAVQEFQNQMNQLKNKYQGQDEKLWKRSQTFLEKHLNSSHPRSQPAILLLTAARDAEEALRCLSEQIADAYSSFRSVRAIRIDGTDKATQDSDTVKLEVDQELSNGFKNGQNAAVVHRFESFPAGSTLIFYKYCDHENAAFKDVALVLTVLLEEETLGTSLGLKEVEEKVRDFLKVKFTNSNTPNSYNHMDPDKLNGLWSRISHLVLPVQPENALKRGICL
Chain of Left-right determination factor 2 (Homo sapiens) (O00292 whole entry, looked up): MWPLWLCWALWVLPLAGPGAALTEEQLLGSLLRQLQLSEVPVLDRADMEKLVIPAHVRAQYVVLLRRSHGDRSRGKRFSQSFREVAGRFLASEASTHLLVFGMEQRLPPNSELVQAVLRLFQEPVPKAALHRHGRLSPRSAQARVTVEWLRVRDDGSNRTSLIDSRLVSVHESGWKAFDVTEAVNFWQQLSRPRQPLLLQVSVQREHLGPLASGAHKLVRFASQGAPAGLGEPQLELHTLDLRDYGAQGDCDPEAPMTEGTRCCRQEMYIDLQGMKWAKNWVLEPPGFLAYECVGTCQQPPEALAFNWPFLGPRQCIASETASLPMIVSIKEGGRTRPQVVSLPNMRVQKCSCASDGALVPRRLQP

SMILES | composite z-score [1] | z-score [2] | composite z-score [3] | composite z-score [4] | composite z-score [5] | composite z-score [6] | composite z-score [7] | composite z-score [8] | composite z-score [9] | composite z-score [10]
CC(C)=CCCC(C)=CCON=C1C[C@@H](O)[C@@H](O)[C@@H]2[C@@H]3C(=O)N(C4CCCCC4)C(=O)[C@@H]3CC[C@H]12 | 0.684 | -0.127 | 0.594 | -0.432 | -1.2 | -0.0425 | -0.0904 | -0.341 | -0.0853 | 0.713
CCOC(=O)NN=C1C[C@@H](O)[C@@H](O)[C@@H]2[C@@H]3C(=O)N(c4ccc(F)cc4F)C(=O)[C@@H]3CC[C@H]12 | 0.108 | 1.28 | 0.42 | -0.244 | -0.212 | -0.126 | -0.289 | 0.0775 | 0.59 | 0.21
CC(C)(C)N1C(=O)[C@H]2[C@H]3[C@H](O)[C@H](O)CC(=NOC[C@@H](O)COCc4ccco4)[C@@H]3CC[C@H]2C1=O | -0.266 | -0.287 | 0.0349 | -0.235 | 0.314 | -0.0685 | -0.16 | -0.0733 | 1.45 | 1.65
C#CCCCON=C1[C@H]2CCn3c(=O)n(Cc4cc5c(cc4Cl)OCO5)c(=O)n3[C@H]2[C@H](O)[C@@H]2O[C@H]12 | 0.493 | 0.113 | 0.711 | -0.692 | -1.22 | -0.129 | -0.273 | -0.162 | 0.526 | 0.499
CC(C)=NOC(C)CN1CCCCc2nc(C)c(C)cc21 (stereo not given) | 0.103 | -0.594 | 0.576 | -0.254 | -0.66 | -0.113 | -0.0769 | -0.198 | 0.605 | -0.265
CCOC(=O)[C@H](Cc1ccccc1)NC(=O)CCC1CC(OC(=O)NCCc2ccc(F)cc2)CC2(CCCC(COC(=O)NCCOc3ccccc3)O2)O1 (stereo not given in full) | 1.4 | -1.05 | 0.701 | 0.483 | -0.296 | -0.0721 | -0.0709 | -0.28 | 0.306 | 0.472
COCC#Cc1ccc([C@@H]2N[C@H](C(=O)O)CC[C@H]2C)cc1 | -0.216 | 0.958 | 0.794 | -0.292 | 0 | -0.224 | -0.117 | -0.186 | -0.416 | 0.0645
CCOC(=O)CCN1C(=O)[C@H]2[C@H]3[C@H](O)[C@H](O)CC(=NO[C@@H]4O[C@H](CO)[C@@H](O)[C@H](O)[C@H]4O)[C@@H]3CC[C@H]2C1=O | 1.21 | 0.891 | 0.809 | -0.896 | -1.99 | -0.0417 | 0.296 | -0.0784 | 0.533 | 0.844
COc1ccc(COC(=O)NN=C2C[C@@H](O)[C@@H](O)[C@@H]3[C@@H]4C(=O)N(C[C@@H]5CCCO5)C(=O)[C@@H]4CC[C@H]23)cc1 | -0.491 | -0.186 | -0.34 | -0.325 | 0.237 | 0.0162 | -0.138 | -0.103 | 0.656 | 0.418
COC(=O)[C@@H]1CC[C@H](C)[C@@H](c2ccc(C)cc2)N1C(=O)c1ccc(C=NOC[C@@H](O)[C@H]2O[C@@H]3OC(C)(C)O[C@@H]3[C@H]2O)cc1 | 1.15 | -0.447 | 0.414 | 0.504 | -0.12 | -0.117 | -0.0709 | -0.168 | 0.555 | 0.776
O=C1C2=CC[C@H]3C(=O)N(C4CCCCC4)C(=O)[C@H]3[C@H]2[C@H](O)[C@@H]2O[C@H]12 | -1.46 | -5.43 | -0.0026 | -0.883 | -0.828 | -0.206 | -0.282 | -0.307 | -0.11 | -0.635
CC(=O)OC[C@H]1O[C@@H](ON=C2[C@H]3CCn4c(=O)n(-c5ccccc5)c(=O)n4[C@H]3[C@H](O)[C@@H]3O[C@H]23)[C@H](OC(C)=O)[C@@H](OC(C)=O)[C@@H]1OC(C)=O | 1.08 | -3.07 | 0.664 | -0.0898 | -0.268 | -0.101 | 0.0902 | -0.0563 | 0.479 | 0.393
CCOC(=O)[C@H](CC(C)C)NC(=O)CCC1CC(OC(=O)NCc2ccc3c(c2)OCO3)CC2(CCCC(COC(=O)NCCc3ccc(Cl)cc3)O2)O1 (stereo not given in full) | 0.838 | 0.225 | 0.582 | -0.131 | -0.572 | -0.0556 | -0.283 | -0.363 | 0.426 | 0.983
O=C1C=C[C@@H](O)[C@@H]2[C@@H]3C(=O)N(Cc4ccccc4)C(=O)[C@@H]3CC[C@@H]12 | 0.248 | 0.493 | 0.527 | -0.133 | -0.457 | -0.0758 | -0.283 | -0.213 | 0.476 | 0.332
O=C1C2=CC[C@H]3C(=O)N(c4ccc(F)cc4F)C(=O)[C@H]3[C@H]2[C@H](O)[C@@H]2O[C@H]12 | 0.356 | -0.155 | 0.662 | -0.232 | -0.773 | -0.206 | -0.352 | -0.553 | 0.335 | 0.455
COc1ccc(O[C@H]2C=C[C@@H](c3ccccc3)O[C@@H]2CON=C(C)CCN2CCCc3nc(C)c(C)cc32)cc1 | 1.09 | -2.04 | 0.597 | 0.284 | -0.425 | -0.0869 | -0.0769 | -0.158 | 0.358 | 0.651
